# Measurements: PubChem BioAssay AID652062 (Broad Institute, 2013)
# About 1,100 (79%) of roughly 1,400 compounds were called active.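 Rule for the calls: active = fitted half-maximal concentration of a falling signal no higher than twice the top valid dose in every test run; inconclusive = runs disagree, or flat partial inhibition, or poor fit; inactive = every run inactive: flat, wrong direction, or potency beyond limit.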 The set was probably picked from earlier hits. A selection follows. Results with a measured potency or affinity are listed apart.
# Experiment: inhibitors of clade B AD8 Env fusion, dose response, cell-based, cherry-pick (AID 652062)
# Conditions: HeLa-AD8 Env / CEM-CCR5 cell fusion, luciferase; at 35 µM (top of the series) unless noted
row,SMILES,"activity change, negative = inhibition"
1,COc1ccc(-c2nn(C)c(=O)c3ccccc23)cc1NC(=O)COc1ccccc1,-10.9%
2,COc1ccc(OCC(=O)Nc2cc(-c3nn(C)c(=O)c4ccccc34)ccc2OC)cc1,-23.3%
3,CN(C)C(=O)C[C@@H]1C[C@@H]2c3cc(NS(=O)(=O)c4ccc(F)cc4)ccc3O[C@@H]2[C@@H](CO)O1,8.4%
4,CS(=O)(=O)Nc1ccc2c(c1)[C@@H]1C[C@@H](CC(=O)N3CCc4ccccc4C3)O[C@H](CO)[C@@H]1O2,41.9%
5,CS(=O)(=O)Nc1ccc2c(c1)[C@H]1C[C@@H](CC(=O)NCCN3CCCCC3)O[C@@H](CO)[C@H]1O2,21%
6,CS(=O)(=O)Nc1ccc2c(c1)[C@H]1C[C@H](CC(=O)N3CCc4ccccc4C3)O[C@H](CO)[C@H]1O2,-8.56%
7,CN(C)C(=O)C[C@H]1C[C@@H]2c3cc(NS(=O)(=O)c4ccc(F)cc4)ccc3O[C@@H]2[C@@H](CO)O1,-6.58%
8,O=C(Nc1ccc(F)cc1)Nc1ccc2c(c1)[C@@H]1C[C@H](CC(=O)N3CCCCC3)O[C@H](CO)[C@@H]1O2,-21.7%
9,O=C(C[C@H]1C[C@@H]2c3cc(NC(=O)Nc4ccc(F)cc4)ccc3O[C@@H]2[C@@H](CO)O1)NCC1CC1,-36.8%
10,O=C(C[C@@H]1C[C@H]2c3cc(NC(=O)Nc4ccc(F)cc4)ccc3O[C@H]2[C@H](CO)O1)NCC1CC1,49.9%
11,CN1CCN(C(=O)C[C@H]2C[C@@H]3c4cc(NS(C)(=O)=O)ccc4O[C@@H]3[C@H](CO)O2)CC1,-46%
12,O=C(Nc1ccc(F)cc1)Nc1ccc2c(c1)[C@@H]1C[C@H](CC(=O)N3CCCCC3)O[C@@H](CO)[C@@H]1O2,-7.88%
13,COc1cccc(S(=O)(=O)Nc2ccc3c(c2)[C@H]2C[C@H](CC(=O)NCc4ccc(Cl)cc4)O[C@@H](CO)[C@H]2O3)c1,0.353%
14,CN(C)CC(=O)Nc1ccc2c(c1)[C@H]1C[C@H](CC(=O)NCc3cccc(F)c3)O[C@@H](CO)[C@H]1O2,-1.18%
15,COCCNC(=O)C[C@@H]1C[C@H]2c3cc(N(C)C)ccc3O[C@H]2[C@@H](CO)O1,-37%
16,O=C(C[C@H]1C[C@@H]2c3cc(NC(=O)C4CCOCC4)ccc3O[C@@H]2[C@@H](CO)O1)NCc1ccccc1F,-7.12%
17,O=C(C[C@@H]1C[C@@H]2c3cc(NC(=O)C4CCOCC4)ccc3O[C@@H]2[C@H](CO)O1)NCc1ccccc1F,23.2%
18,O=C(C[C@@H]1C[C@H]2c3cc(NC(=O)C4CCOCC4)ccc3O[C@H]2[C@H](CO)O1)NCc1ccccc1F,10.9%
19,O=C(C[C@H]1C[C@H]2c3cc(NS(=O)(=O)c4ccc(F)cc4)ccc3O[C@H]2[C@@H](CO)O1)NCc1ccccc1F,28%
20,COc1ccc(S(=O)(=O)N(C)C[C@H]2Oc3cc(C4=CCCC4)ccc3S(=O)(=O)N([C@@H](C)CO)C[C@H]2C)cc1,5.51%
21,Cc1ccc(S(=O)(=O)N(C)C[C@H]2Oc3cc(C4=CCCC4)ccc3S(=O)(=O)N([C@H](C)CO)C[C@H]2C)cc1,-41.2%
22,COc1cccc(/C=N/NC(=O)CC2C(=O)NN=C2C)c1O (centres undefined),-20%
23,COc1ccc(CCCC(=O)NCCc2ccccc2)c(C)c1,7.11%
24,CCCNC(=O)C[C@@H]1C[C@H]2c3cc(NC(=O)Cc4ccncc4)ccc3O[C@H]2[C@@H](CO)O1,10.9% [at 30 µM]
25,CCCNC(=O)C[C@@H]1C[C@@H]2c3cc(NC(=O)Cc4ccncc4)ccc3O[C@@H]2[C@@H](CO)O1,-32.8% [at 30 µM]

row,SMILES,"activity change, negative = inhibition"
1,CCN(CC)S(=O)(=O)c1ccc(NC2c3ccccc3C(=O)N2Cc2ccc3c(c2)OCO3)cc1 (centres undefined),-25.4%
2,CCOc1ccc(NC2c3ccccc3C(=O)N2Cc2ccco2)cc1 (centres undefined),51.2%
3,O=C(Nc1cccc(F)c1)c1cc(S(=O)(=O)N2CCC(C(=O)O)CC2)ccc1F,43.8%
4,O=C(Nc1ccc(Cl)cc1)C1CCCN(C2=NS(=O)(=O)c3ccccc32)C1 (centres undefined),-27% [at 16 µM]
5,Cc1noc(C)c1NC(=O)N(C)C[C@H]1OCCCC[C@H](C)Oc2ccc(NC(=O)c3ccccc3)cc2C(=O)N([C@H](C)CO)C[C@@H]1C,107%
6,C[C@H](CO)N1C[C@H](C)[C@@H](CN(C)C(=O)Nc2cccc3ccccc23)OCCCC[C@H](C)Oc2ccc(N(C)C)cc2C1=O,-37.4%
7,O=C(N/N=C/c1ccc(-n2ccnc2)cc1)c1cccs1,91.2%
8,Clc1ccc2c(c1)C1=C(C(c3ccncc3)O2)C(c2ccc(Br)cc2)n2ncnc2N1 (centres undefined),285% [at 16 µM]
9,NC(Cc1ccc(F)cc1)c1csc(Nc2ccc(C(F)(F)F)cn2)n1 (centres undefined),-26.6% [at 16 µM]
10,Cc1cccc(/C=N\Nc2cn[nH]c(=O)c2Cl)c1,183%
11,COc1ccc(CCN2C(=O)c3[nH]nc(-c4ccccc4O)c3C2c2cccc(O)c2)cc1OC (centres undefined),4.61%
12,COc1ccc(OC)c(CN2C(=O)c3ccccc3C2c2nnnn2-c2c(C)cccc2C)c1 (centres undefined),-4.67%
13,CN(C(=O)c1cccc(NC(=O)Cc2cccc(NC(=O)C3CCCN(C(=O)C4CCC4)C3)c2)c1)C1CCC1 (centres undefined),49.5%
14,COc1ccc(-c2nnc(Nc3nc4c(OC)cccc4s3)o2)cc1,-27.2%
15,O=C(CCN1CCCCC1)N[C@@H]1CC[C@@H](CCn2cc(-c3ccccc3)nn2)O[C@@H]1CO,-17.1%
16,O=C(Cc1ccncc1)N[C@H]1CC[C@@H](CCn2cc(-c3ccccc3F)nn2)O[C@@H]1CO,-16.3%
17,O=C(CCN1CCCCC1)N[C@H]1CC[C@H](CCn2cc(-c3ccccc3)nn2)O[C@@H]1CO,-27.5%
18,O=C(Nc1cccc(F)c1)N[C@@H]1CC[C@H](CCNS(=O)(=O)c2cccc(Cl)c2)O[C@H]1CO,101%
19,COc1ccccc1S(=O)(=O)n1cc(Cc2ccccc2)c(N)n1,-17%
20,O=C(C[C@@H]1CC[C@@H](NC(=O)c2ccncc2)[C@H](CO)O1)NCCc1ccncc1,38.7%
21,COc1ccc(Nc2cc(C)nc(NCc3ccccc3)n2)cc1,-69.2%
22,C[C@@H]1CN([C@@H](C)CO)C(=O)c2cccc(NC(=O)c3cnccn3)c2O[C@H]1CN(C)Cc1ccc(Cl)c(Cl)c1,142% [at 16 µM]
23,C[C@@H]1CN([C@@H](C)CO)C(=O)c2cccc(NC(=O)c3ccc(-c4nccs4)cc3)c2O[C@H]1CN(C)CC1CC1,28.5%
24,C[C@@H]1CN([C@H](C)CO)C(=O)c2cccc(NC(=O)c3ccncc3)c2O[C@@H]1CN(C)Cc1ccc(C(=O)O)cc1,3.82%
